Data reported in the supplement of paper PMC10646978.
± gives the standard deviation.

Legend:
Details in all cases: modulator concentration 10 µM
[1] = tested on: RAW-Dual (murine macrophage reporter line); assay: NF-kB reporter (SEAP) activity fold change vs agonist alone; higher = enhanced NF-kB activity
In short: (§1)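 RAW-Dual murine macrophage reporter cells were plated at 50 000 per well in 384-well plates, pin-transferred compound to 10 μM final, and pre-incubated for 1 hour at 37 °C before a PRR agonist was added and the cells incubated overnight. NF-κB activity was read from supernatant SEAP with QUANTI-Blue at 620 nm absorbance, and IRF activity from Lucia luciferase with QUANTI-Luc by luminescence. Each signal was expressed as fold change by dividing by the mean agonist-only control on the same plate. Two replicate plates were averaged, with errors obtained by propagation.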

[2] = tested on: RAW-Dual (murine macrophage reporter line); assay: IRF reporter (Lucia luciferase) activity fold change vs agonist alone; higher = enhanced IRF activity
In short: as §1

[3] = tested on: RAW-Dual (murine macrophage reporter line); assay: viability score (confluency relative to resting cells, overnight) (fraction); higher = more viable, active = viable (0.7 or more)
In short: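 Two confluency masks, generated with IncuCyte software over all imaged wells, were applied to IncuCyte images of RAW-Dual macrophages. The cells, in 384-well plates, had been exposed overnight to 10 μM final compound. The viability score is confluency as a fraction of resting cells, and a compound met the cutoff only with both masks above 70% of resting cells.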

[4] = agonist: CpG ODN 1826 0.5 ug/mL

Structure (SMILES)	NF-kB reporter [1, 4]	NF-kB reporter ([1]; agonist: LPS 0.1 ug/mL)	NF-kB reporter ([1]; agonist: MPLA […])	IRF reporter ([2]; agonist: 3'3'-cGAMP 10 ug/mL)	IRF reporter ([2]; agonist: LPS 0.1 ug/mL)	IRF reporter ([2]; agonist: MPLA […])	viability score [3]
COC(=O)c1ccccc1NC(=O)CCc1ccc(Oc2cc([N+](=O)[O-])cc([N+](=O)[O-])c2)cc1	1.22 ± 0.11	1.08 ± 0.079	1.13 ± 0.072	0.431 ± 0.054	1.03 ± 0.17	0.766 ± 0.17	1.01 (active)
O=C(NN=Cc1c(O)ccc2ccccc12)c1ccncc1	2.37 ± 0.19	1.3 ± 0.086	1.48 ± 0.052	0.75 ± 0.11	1.26 ± 0.1	1.21 ± 0.2	0.965 (active)
CCC(C)C(=O)OC1CC(C)C=C2C=CC(C)C(CCC3CC(O)CC(=O)O3)C21 (stereo not drawn)	1.33 ± 0.32	1 ± 0.061	1.06 ± 0.13	0.919 ± 0.031	1.19 ± 0.19	1.1 ± 0.16	1 (active)
CC(C)c1cc(C(=O)N2Cc3ccc(CN4CCN(C)CC4)cc3C2)c(O)cc1O	0.0684 ± 0.0053	0.106 ± 0.0088	0.311 ± 0.052	0.509 ± 0.3	0.971 ± 0.37	0.991 ± 0.44	0.762 (active)
COc1cc(C(=O)NCCCCc2ccccc2)cc(OC)c1OC	1.09 ± 0.095	1.04 ± 0.068	0.994 ± 0.034	0.906 ± 0.14	0.993 ± 0.068	0.983 ± 0.14	0.995 (active)
CCOC(=O)Cc1cc(OC)c(OC)cc1C(C)=NNc1ccccc1	0.719 ± 0.056	0.831 ± 0.12	0.98 ± 0.085	0.816 ± 0.055	1.13 ± 0.065	1.09 ± 0.15	1 (active)
COC(=O)C1=CN(CC2CCCO2)C=C(C(=O)OC)C1c1ccc(Cl)cc1 (stereo not drawn)	0.999 ± 0.19	0.992 ± 0.11	1.44 ± 0.54	0.94 ± 0.025	1.04 ± 0.13	1.07 ± 0.11	1 (active)
CN(C)CCCN1c2ccccc2CCc2ccc(Cl)cc21.Cl	0.559 ± 0.098	1.15 ± 0.43	1.64 ± 0.2	0.503 ± 0.02	1.18 ± 0.53	1.78 ± 0.18	0.239 (inactive)
CC(=O)O.CCN(CC)CC#CC1(O)CCCCC1	0.854 ± 0.083	0.981 ± 0.058	0.914 ± 0.059	0.902 ± 0.078	1.21 ± 0.14	1.06 ± 0.07	1.01 (active)
CNC(=O)c1ccccc1Sc1ccc2c(/C=C/c3ccccn3)n[nH]c2c1	0.626 ± 0.11	0.729 ± 0.25	0.813 ± 0.061	0.0229 ± 0.0024	0.485 ± 0.12	0.259 ± 0.048	0.897 (active)
CN(C)C/C=C/C(=O)Nc1cc2c(Nc3ccc(F)c(Cl)c3)ncnc2cc1O[C@H]1CCOC1.O=C(O)/C=C\C(=O)O.O=C(O)/C=C\C(=O)O	0.365 ± 0.017	0.661 ± 0.089	0.613 ± 0.034	0.418 ± 0.026	0.795 ± 0.17	0.855 ± 0.3	0.999 (active)
CC1(C)Cc2ccccc2C(=C(C#N)C#N)N1	1.01 ± 0.08	0.912 ± 0.068	1.06 ± 0.1	1.03 ± 0.041	1.33 ± 0.2	1.5 ± 0.34	1.01 (active)
O=C(Nc1nc2ccccc2n1CCN1CCOCC1)C1CCCCC1	1.03 ± 0.1	1 ± 0.088	0.933 ± 0.068	1.03 ± 0.039	1.55 ± 0.27	1.07 ± 0.12	1.02 (active)
CCc1cccc(C)c1NC(=O)C(C)(C)CC	0.948 ± 0.18	0.846 ± 0.12	0.911 ± 0.09	1.03 ± 0.041	0.988 ± 0.097	0.975 ± 0.1	0.995 (active)
